High-throughput results (PubChem)
ERb coact inh: ER-beta (human) coactivator binding inhibition; Q92731; TR-FRET ER-beta LBD / SRC1-Cy5 peptide binding; receptor agonist-loaded with 1 µM estradiol; inhibition, % at 25.6 µM; actives 1.3% (n = 86,000); AID 633;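 active means compounds whose percent inhibition of the receptor-coactivator binding signal exceeds about 50% in the single-dose screen, limit read from the data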
ERa SRC1 inh: blocks coactivator binding to human estrogen receptor alpha. P03372. TR-FRET ER-alpha LBD / SRC-1 peptide, estradiol-bound. inhibition, % at 25.6 µM. actives 1.7% (n = 86,000). AID 629; in the data active means inhibition above about 50%
FAK blocker: blocks human focal adhesion kinase activity; inhibition, %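 (tested at 7 µM)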; biochemical FAK kinase activity assay; actives 0.84% (n = 97,000); Q05397
Target sequence (Q05397 whole entry, looked up): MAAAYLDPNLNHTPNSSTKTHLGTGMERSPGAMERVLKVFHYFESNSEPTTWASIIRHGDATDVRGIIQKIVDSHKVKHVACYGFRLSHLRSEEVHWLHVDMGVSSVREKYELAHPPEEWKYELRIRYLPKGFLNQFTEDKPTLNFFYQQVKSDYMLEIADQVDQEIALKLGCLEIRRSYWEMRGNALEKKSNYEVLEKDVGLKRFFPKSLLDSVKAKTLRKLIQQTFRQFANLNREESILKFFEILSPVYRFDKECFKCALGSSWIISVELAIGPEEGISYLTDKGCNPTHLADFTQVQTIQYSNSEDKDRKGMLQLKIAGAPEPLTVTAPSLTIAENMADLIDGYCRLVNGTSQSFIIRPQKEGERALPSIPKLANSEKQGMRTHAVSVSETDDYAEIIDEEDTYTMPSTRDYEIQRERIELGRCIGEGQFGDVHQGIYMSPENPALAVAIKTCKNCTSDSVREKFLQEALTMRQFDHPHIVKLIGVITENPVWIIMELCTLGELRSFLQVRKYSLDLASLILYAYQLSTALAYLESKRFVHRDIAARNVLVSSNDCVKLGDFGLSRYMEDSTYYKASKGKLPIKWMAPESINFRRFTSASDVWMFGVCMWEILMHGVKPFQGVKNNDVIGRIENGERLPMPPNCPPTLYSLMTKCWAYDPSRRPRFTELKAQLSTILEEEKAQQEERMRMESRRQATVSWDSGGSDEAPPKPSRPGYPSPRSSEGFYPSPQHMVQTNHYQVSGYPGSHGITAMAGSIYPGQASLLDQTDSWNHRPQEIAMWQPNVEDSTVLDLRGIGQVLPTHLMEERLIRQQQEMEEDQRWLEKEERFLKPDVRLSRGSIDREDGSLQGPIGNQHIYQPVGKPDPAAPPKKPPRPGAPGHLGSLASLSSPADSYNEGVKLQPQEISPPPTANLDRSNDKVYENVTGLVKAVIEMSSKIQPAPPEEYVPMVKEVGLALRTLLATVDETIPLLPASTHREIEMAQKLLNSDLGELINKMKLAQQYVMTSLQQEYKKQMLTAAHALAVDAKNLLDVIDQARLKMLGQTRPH
ERa SRC1 pot: ER-alpha (human) coactivator binding potentiation; P03372; TR-FRET ERalpha-LBD/SRC-Cy5 coactivator binding, 2 h; 100 = basal binding, no effect; coactivator binding (% of control), % at 25.6 µM; actives 1.3% (n = 86,000); AID 639; in the data active means activity above about 200%;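 further: binding measured in presence of low estradiol as agonist stimulus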
FAK inh confirm: FAK (human) inhibition confirmed; shares compounds with FAK blocker; FAK kinase biochemical inhibition assay; inhibition, % at 7 µM; actives 28% (n = 750)
Of the large screens only hits and unclear results are named; the others gave an inactive call (follow-up assays come after a bar, where shown); [ ] = dose if it differs, or a comment. Sampled rows, rich in hits. Any-hit rate of the full collection: about 3.2%. Unless noted, no stated cut-off is given here; in the data, active means inhibition above about 19%; inactive means the rest.

Cc1ccc2nc(-c3ccc(NC(=O)CSc4ccccc4)cc3)[nH]c2c1	FAK blocker 31.7 (no result: ERb coact inh, ERa SRC1 inh, ERa SRC1 pot) | FAK inh confirm inactive
O=c1c(-c2nc3ccccc3o2)c2oc3ccccc3n2c2ccccc12	FAK blocker 24 (no result: ERb coact inh, ERa SRC1 inh, ERa SRC1 pot) | FAK inh confirm inactive
CCOC(=O)c1cccc(NC(=O)COC)c1	none
C=CCn1c(NC(=O)c2ccccc2Cl)c(C#N)c2nc3ccccc3nc21	FAK blocker 20 | FAK inh confirm inactive
O=C(Nc1ccccc1)ON=C1c2ccccc2-c2ccccc21	FAK blocker 41.0 (no result: ERb coact inh, ERa SRC1 inh, ERa SRC1 pot) | FAK inh confirm inactive
Cc1ccc(NC(=O)COc2ccc(/C=N/NC(=O)CSCc3ccccc3)cc2)cc1	FAK blocker 20.2 (no result: ERb coact inh, ERa SRC1 inh, ERa SRC1 pot) | FAK inh confirm inactive
Cc1ccc(-c2nnc(-c3ccncc3)n2-c2ccc(C)cc2)cc1	none (no result: ERb coact inh, ERa SRC1 inh, ERa SRC1 pot)
O=C(c1cccc(S(=O)(=O)N2CCCC2)c1)N1CCN(c2ccccc2F)CC1	FAK blocker 35 | FAK inh confirm inactive
CCS(=O)(=O)n1nc(-c2ccc(Cl)cc2)nc1SC	none
CC(C)(C)NC(=O)CN(C(=O)CSc1nnc(COc2ccccc2)o1)c1cccc(F)c1	none
Cc1ccc(C(=O)NNC(=O)CSc2nnc3c(n2)[nH]c2ccc(F)cc23)cc1	FAK blocker 69 (no result: ERb coact inh, ERa SRC1 inh, ERa SRC1 pot) | FAK inh confirm 39
CCCCN(C(=O)c1c(C)[nH]c(C(=O)OCC)c1C)c1ccccc1	none
Cn1c(C(=O)N2CCN(C(=O)c3ccco3)CC2)cc2c(=O)n(C)c3ccccc3c21	FAK blocker 18.8 | FAK inh confirm inactive
Cc1ccc(NC(=O)CN2C(=O)S/C(=C\c3cccn3-c3cccc(C(=O)O)c3)C2=O)c(C)c1	FAK blocker 65.5 (no result: ERb coact inh, ERa SRC1 inh, ERa SRC1 pot) | FAK inh confirm inactive
Cc1occc1C(=O)NC1CCCCCC1	FAK blocker 72.1 | FAK inh confirm inactive
Cc1ccc(/C=N\Nc2nc3ccc(Cl)cc3[nH]2)o1	FAK blocker 21.4 (no result: ERb coact inh, ERa SRC1 inh, ERa SRC1 pot) | FAK inh confirm inactive
CC1=C(CC(=O)c2ccccc2)C(=O)c2ccccc2C1=O	none (no result: ERb coact inh, ERa SRC1 inh, ERa SRC1 pot)
CC1=NC(=O)C(N=Nc2cccc3ccccc23)N1c1ccccc1 (configuration not stated)	none
CCCCc1nc2n[nH]c(N)c2c2c1CCC2	FAK blocker 19.9 | FAK inh confirm inactive
O=c1c2cc(Br)cc(Br)c2oc2nc3n(c(=O)c12)CCCS3	none
CSc1nc(SCC(=O)NCc2ccco2)c2c3c(sc2n1)COC(C)(C)C3	none (no result: FAK blocker)
Cc1cc(C)n2nc(C(=O)Nc3ccc4c(c3)OCO4)nc2n1	ERa SRC1 inh 59[fluorescence artefact?], FAK blocker 93 | FAK inh confirm inactive
Oc1ccc(NCc2ccccc2OCc2ccccc2F)cc1	FAK blocker 35.3 (no result: ERb coact inh, ERa SRC1 inh, ERa SRC1 pot) | FAK inh confirm inactive
CC(=O)CSc1nc(C(F)(F)F)cc(=O)n1-c1ccccc1	FAK blocker 56.2 (no result: ERb coact inh, ERa SRC1 inh, ERa SRC1 pot) | FAK inh confirm inactive
CCOC(=O)C(C(=O)Nc1nccs1)C1CCCCC1 (configuration not stated)	none
CSc1nc(SCC(=O)NC(c2ccccc2)c2ccccc2)c2c3c(sc2n1)CN(C)CC3	FAK blocker 24.0 | FAK inh confirm inactive
CCOC(=O)Nc1cc(C)ccc1OC	none
CCOC(=O)c1cc(CC)sc1NC(=O)c1cc(OCC)c(OCC)c(OCC)c1	none
CCOC(=O)c1ccc(NC2=CC(=O)C(=O)c3ccccc32)cc1	FAK blocker 36 | FAK inh confirm 35
COc1ccc(C(=O)CSc2nc3nc(C)cc(C)n3n2)cc1OC	none
Cc1ccccc1OCC(=O)NNC(=O)c1ccc(-c2ccccc2)cc1	FAK blocker 20.4 (no result: ERb coact inh, ERa SRC1 inh, ERa SRC1 pot) | FAK inh confirm inactive
C=CCn1c(=N)c(C(=O)OCC)cc2c(=O)n3cc(C)ccc3nc21	none (no result: FAK blocker)
CCOc1cccc(CNc2ccc(O)cc2)c1OCc1ccc(Cl)cc1	FAK blocker 30.1 (no result: ERb coact inh, ERa SRC1 inh, ERa SRC1 pot) | FAK inh confirm inactive
Cc1ccc(N/C=C/C(=O)c2sc(-c3ccccc3)nc2C)cc1	none (no result: ERb coact inh, ERa SRC1 inh, ERa SRC1 pot)
CC(=O)Nc1nc(CC(C)C)cc2c1c(=O)oc1ccccc12	none
CC(C)c1cc(C(N)=O)c(NC(=O)C2CCC2)s1	FAK blocker 24.0 | FAK inh confirm inactive
COc1cc(C(=O)N2CCN(c3ncnc4sc(C)c(C)c34)CC2)cc(OC)c1OC	none
CC(C)CC(=O)Nc1ccc2oc(-c3ccncc3)nc2c1	none
COc1ccc(CCNC(=O)CSc2ncnc3c2oc2ccccc23)cc1OC	none
Cc1ccc(S(=O)(=O)c2nc(S(C)(=O)=O)sc2N(C)C)cc1	none
COc1cccc(-c2nc(-c3ccccn3)no2)c1	FAK blocker 98.3 | FAK inh confirm inactive
Nc1ccc(-c2nc3c(Cl)cc(N)cc3[nH]2)cc1	FAK blocker 25 | FAK inh confirm inactive
N#Cc1nc(-c2cccs2)oc1NCc1ccccc1	FAK blocker 22.3 | FAK inh confirm inactive
O=C1CCCC2=C1C(c1ccc(Cl)cc1)C1C(=O)c3ccccc3C1=N2 (configuration not stated)	FAK blocker 23.2 (no result: ERb coact inh, ERa SRC1 inh, ERa SRC1 pot) | FAK inh confirm inactive
Cn1c(SCC(=O)Nc2nc3ccccc3s2)nnc1-c1ccccc1	none
COc1ccc(S(=O)(=O)N(CCCN2CCCC2=O)Cc2cc3c(C)cc(C)cc3[nH]c2=O)cc1	none
CCOC(=O)c1c(C)[nH]c(O)c1C=Nc1ccccc1	FAK blocker 34 (no result: ERb coact inh, ERa SRC1 inh, ERa SRC1 pot) | FAK inh confirm inactive
CCOC(=O)N1CCN(C(=O)CCSc2ccccc2)CC1	none
Cc1ccc(Nc2nc(-c3ccc(S(=O)(=O)N4CCOCC4)cc3)cs2)cc1	none (no result: ERb coact inh, ERa SRC1 inh, ERa SRC1 pot)
CCNc1nc(N)c(C(=O)c2ccc(Cl)s2)s1	FAK blocker 19.3 | FAK inh confirm inactive
CCc1nc(NCc2cccnc2)c2oc3ccccc3c2n1	FAK blocker 20 | FAK inh confirm inactive
O=C(NCc1ccc(C(F)(F)F)cc1)C1CC(c2c(Cl)cccc2Cl)=NO1 (configuration not stated)	none (no result: ERb coact inh, ERa SRC1 inh, ERa SRC1 pot)
c1ccc(-c2nccc(-c3ccc(-n4cnc5ccccc54)cc3)n2)cc1	ERb coact inh 62.8[fluorescence artefact?], ERa SRC1 inh 91.8[fluorescence artefact?], FAK blocker 86.0 | FAK inh confirm 80.7
CCc1nnc(NC(=O)CCC(=O)N2CCN(c3ccccn3)CC2)s1	none
Cc1onc(-c2ccccc2Cl)c1C(=O)Nc1ccccc1N1CCOCC1	none
O=C(Nc1ccccc1Cl)ON=C1c2ccccc2-c2ccccc21	FAK blocker 34.9 (no result: ERb coact inh, ERa SRC1 inh, ERa SRC1 pot) | FAK inh confirm inactive
O=C(c1ccc(-c2nnc(Nc3ccccc3)c3ccccc23)cc1)N1C[C@H]2C[C@H](C1)c1cccc(=O)n1C2	none
